# High-throughput results: PubChem BioAssay, Sanford-Burnham Center for Chemical Genomics
# PfG6PD inh: PfG6PD (Plasmodium falciparum) enzyme inhibition; PfGluPho enzyme, NADPH resazurin-diaphorase fluorescence; inhibition, % at 20 µM; 350,000 tested, 0.78% active; AID 504690;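 active means inhibition reaching at least a set limit at 20 µM in the primary screen, cut at about 59% in these data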;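 further: 0% = DMSO wells with substrate and 100% = DMSO wells lacking glucose-6-phosphate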
# GC-B act: GC-B (human) receptor activation | P20594 | HEK293-GC-B cells, CNP EC30, cGMP TR-FRET; 0% at EC30 CNP, 100% saturating CNP | activation, % at 10 µM | 370,000 tested, 0.11% active | AID 1920062;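 active means activation at 10 µM reaching about 35% in either raw or pattern-adjusted values, limit read from the data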
# A3A deaminase: inhibitors of human APOBEC3A DNA deaminase; AID 493011; inhibition, % at 20 µM; P31941; recombinant A3A, FAM/TAMRA ssDNA deamination fluorescence; 330,000 tested, 0.41% active;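 active means at least 40% inhibition at 20 µM here, with at most 30% in a related deaminase screen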;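 further: plate controls were A3A with DMSO for no effect and wells lacking A3A enzyme for full effect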
# APOBEC3G inh: APOBEC3G (human) deaminase inhibition. recombinant A3G, ssDNA deamination FAM/TAMRA fluorescence. inhibition, % at 20 µM. Q9HC16. 330,000 tested, 0.28% active. AID 493012;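 active means inhibition of at least 40% at 20 µM, with no more than 30% in the related APOBEC3A deaminase screen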;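 further: plate controls were DMSO wells with A3G for no effect and wells lacking A3G enzyme for full effect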
# Neddylation inh: blocks human cullin neddylation | P61081+Q13564 | TR-FRET cullin neddylation, biochemical | inhibition, % at 25 µM | 360,000 tested, 0.58% active | AID 651699; in the data active means inhibition above about 36%
# GC-A act: GC-A (human) enzyme activation. P16066. HEK293 GC-A cells, cGMP TR-FRET, EC30 ANP; 0% at EC30 ANP, 100% saturating ANP. activation, % at 10 µM. 370,000 tested, 0.14% active; in the data active means activation above about 40%
# A3G conf: confirmation of human APOBEC3G DNA deaminase inhibitors; shares compounds with APOBEC3G inh; recombinant A3G ssDNA deaminase, UDG/FAM-TAMRA fluorescence; inhibition, % at 20 µM; 890 tested, 72% active;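 active means inhibition reaching a set limit in any replicate at 20 µM, the limit being 80% of the first screen's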
# UDG ctr A3G: E. coli UDG inhibition in APOBEC3G counter-screen. inhibition, % at 20 µM. shares compounds with APOBEC3G inh. 710 tested, under 10 active. UDG counterscreen, FAM/TAMRA oligo fluorescence. AID 504715;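 active means compounds giving 40% or more inhibition at 20 µM in any one of the three replicates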;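 further: plate controls were DMSO wells with UDG and oligo for no effect and DMSO wells lacking both for full effect; inhibitors lower the FAM signal released by uracil excision and alkaline cleavage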
# * marks the source's active call; other numbers are inactive results; nt = no result shown. Rows were chosen to be rich in hits. Some 2% of all compounds tested hit in one or more screens of this group.
SMILES,PfG6PD inh,GC-B act,A3A deaminase,APOBEC3G inh,Neddylation inh,GC-A act,A3G conf,UDG ctr A3G
CCN1CCCCC(NC(=O)c2cccc(C(F)(F)F)c2)C1=O (configuration not stated),nt,6.7,nt,nt,nt,1.4,nt,nt
CCOC(=O)C1CCN(C(=O)C(Cc2ccc3c(c2)OCO3)NC(C)=O)CC1 (configuration not stated),nt,-1.4,nt,nt,nt,1.5,nt,nt
Cc1ccc(-n2c(N)c(C(=O)N3CCCCC3)sc2=S)cc1,40.7,-0.7,-2.2,36.5,-27.0,2.3,nt,nt
COc1ccc(N2CCN(C(CNC(=O)C(=O)NCc3cccnc3)c3ccco3)CC2)cc1 (configuration not stated),5.0,9.7,11.7,-3.3,-4.6,1.3,nt,nt
COc1cc(N2C(=O)C=CC2=O)c(OC)cc1Cl,72.1*,-17.6,-2.2,43.4*,-0.1,-30.3,54.2*,-1.1
Cc1ccsc1/C=N/n1c(-c2ccccn2)n[nH]c1=S,34.6,-8.6,0.5,60.1*,-4.7,2.1,63.1*,1.4
N#C/C(=C\c1ccc(O)c(O)c1)C(=O)Nc1cccc2ncccc12,16.9,-10.9,8.5,51.8*,15.5,-6.3,58.8*,-1.9
Cc1ccc(CNC(=O)OC(C)(C)C)c(/C=C/S(=O)(=O)NCCc2ccccc2)c1,nt,-3.3,nt,nt,nt,-1.6,nt,nt
Oc1ccc(-c2nc(=S)[nH][nH]2)cc1,16.9,3.6,-3.0,64.2*,6.9,-2.4,89.6*,-0.6
C=CCn1c(-c2sc3nc(C)cc(C)c3c2N)n[nH]c1=S,27.9,4.3,-3.5,49.3*,nt,23.5,77.1*,-4.8
Cc1ccccc1N=Cc1cccc(O)c1O,46.8,nt,10.0,69.6*,4.1,nt,50.9*,nt
COc1cccc(CNC(=O)[C@H]2CCCN2C(=O)[C@H]2CCCN2C(=O)c2ccccc2)c1,nt,6.3,nt,nt,nt,5.0,nt,nt
Cc1nnc(NC(=O)c2cc(-c3ccco3)nc3ccccc23)s1,nt,-4.7,84.5,51.6,-4.5,-5.4,nt,nt
COC(=O)c1cc2c(c3c4cc(C)ccc4n(S(=O)(=O)c4ccc(C)cc4)c13)C(=O)N(Cc1ccccc1OC)C2,nt,1.5,nt,nt,nt,3.6,nt,nt
CCCC[C@H]1C2CC(OC(=O)Nc3ccc(Cl)cc3)C(C2)[C@H]2CCCCN21 (some centres not stated),nt,-7.6,nt,nt,nt,-0.1,nt,nt
N#Cc1cc2c([nH]c1=S)CCCC2,51.6,3.1,1.8,67.0*,-19.8,3.1,77.7*,3.3
COc1ccc(OC)c(CCNC(=O)Cn2sc3nc(C)cc(C)c3c2=O)c1,nt,nt,0.3,63.0*,nt,nt,78.5*,nt
COc1ccc(-c2nc(=S)[nH][nH]2)cc1,29.2,-0.9,-2.9,61.9*,3.3,-0.1,94.6*,-3.7
N#Cc1c2c(c(NCCCN3CCOCC3)n3c1nc1ccccc13)CCC2,23.7,-10.6,5.2,2.3,nt,-6.9,nt,nt
CCN1Cc2nnn(Cc3ccccc3)c2-c2cc(N3CCCC3)ccc2S1(=O)=O,nt,-15.2,nt,nt,nt,-23.4,nt,nt
COC(=O)Cc1nnn2c1[C@@H](C)[C@@H](c1ccccc1Br)O[C@@H](C)C2,nt,-4.5,nt,nt,nt,4.1,nt,nt
COc1ccc(NC(=O)c2ccc3c(c2)NC(=O)CS3)cc1S(=O)(=O)Nc1ccc(Br)cc1,11.0,5.1,3.3,55.2*,17.3,-3.5,30.0*,-3.5
CC[C@@H](CCCc1ccc(F)cc1)CN(Cc1ccc(OC)cc1)S(=O)(=O)c1ccc(C)cc1,nt,-2.3,nt,nt,nt,-1.8,nt,nt
CCN(CC)C(=O)CSc1ncnc2c(-c3cccs3)nsc12,1.3,-0.2,26.4,54.0*,19.3,-16.2,44.9*,-2.7
CCOC(=O)c1sc(=S)n(C)c1NC(=O)c1cccc(Br)c1,41.6,4.5,-1.1,47.3*,-2.8,6.9,0.9,-3.4
SMILES,PfG6PD inh,GC-B act,A3A deaminase,APOBEC3G inh,Neddylation inh,GC-A act,A3G conf,UDG ctr A3G
COc1ccc(Nc2nc(N3CCN(S(C)(=O)=O)CC3)nc3ccccc23)c(OC)c1,-4.3,-10.6,-6.2,-9.0,nt,5.0,nt,nt
O=C(CC(c1ccc(F)cc1)c1ccco1)Nc1nccs1 (configuration not stated),8.6,-4.6,1.7,52.9*,0.0,-4.0,0.1,nt
Cc1nn(Cc2ccc(C(=O)O)o2)c(C)c1[N+](=O)[O-],-12.4,-3.8,-1.3,54.4*,-4.3,0.5,6.9,-1.1
CCCC(=O)N1CCC[C@]2(CC[C@@H](CCC(C)=O)O2)C1,nt,-2.0,nt,nt,nt,4.7,nt,nt
CN(C)c1ccc(/C=C/c2cccc[n+]2[O-])cc1,17.1,-5.2,-4.1,-8.0,11.1,-4.5,nt,nt
CCOC(=O)c1c(NC(=O)c2ccccc2)sc2c1CCc1ccccc1-2,58.0,-0.3,0.3,57.6*,10.8,1.0,16.4*,-1.8
COc1ccc(/C=N\NC(=O)CN2CCN(Cc3ccccc3)CC2)cc1OCc1ccccc1,nt,-2.7,nt,nt,nt,-1.0,nt,nt
COc1ccc(-n2c(SCC(=O)C(C)(C)C)nc3c(sc(=S)n3-c3ccccc3)c2=O)c(OC)c1,78.2*,0.4,1.3,40.4*,-1.4,1.9,50.0*,-1.9
CCCc1ccc(C2=Nn3c(nnc3C(C)C)SC2)cc1,60.0*,nt,-1.3,49.7*,-2.5,nt,23.5,6.8
Cc1ccc(N=Cc2cccc(O)c2O)c(C)c1,nt,4.9,4.8,75.0*,3.4,1.1,31.0*,nt
CS(=O)(=O)N1CCC(C(=O)NCC2COc3ccccc3O2)CC1 (configuration not stated),nt,1.2,nt,nt,nt,4.6,nt,nt
O=C(Nc1ccc2nc(-c3ccco3)[nH]c2c1)c1ccco1,10.2,-0.3,4.5,2.3,nt,2.1,nt,nt
CCOC(=O)c1ccc(-n2c(=S)sc3c(=O)[nH]c(C)nc32)cc1,66.0*,nt,5.5,55.7*,-11.8,nt,40.1*,1.6
Nc1cc(S(=O)(=O)N2CCCCC2)ccc1N1CCCCC1,9.7,3.4,0.2,2.7,24.4,-0.9,nt,nt
COC(=O)[C@H](CC(C)C)N1Cc2nnn(Cc3ccccc3)c2-c2ccccc2S1(=O)=O,nt,0.0,nt,nt,nt,-3.1,nt,nt
Cc1cc(=S)[nH]c2c(C)cccc12,41.7,6.7,-1.8,78.7*,-13.2,10.6,-0.9,-5.9
Fc1ccccc1-n1[nH]nnc1=S,55.4,8.7,1.5,51.8*,5.5,1.5,15.0*,-2.7
O=C(O)c1ccc(/C=N/n2cc(-c3ccccc3)[nH]c2=S)cc1,55.7,4.4,-5.1,58.4*,-5.7,1.3,80.1*,-3.7
C=CCn1c(-c2cc(OC)cc(OC)c2)n[nH]c1=S,26.7,-2.7,-3.1,43.2*,15.5,0.0,81.7*,-1.8
